From PubChem BioAssay AID1745850 (National Center for Advancing Translational Sciences (NCATS), 2022)
Among all 2,100 compounds or so, about 260 (12%) were called active. About 58% were inconclusive and are not listed. The list shows a part of the results. Values without a mark were called inactive. Calls follow the shape of the dose curve; as a rule, active = well fitted cell-killing curve with a large enough effect; inconclusive = small, poorly fitted or top-dose-only effect, or effect the other way; inactive = flat fitted curve, though single readings scatter.

test: Viability Counterscreen for Confirmatory qHTS for Inhibitors of ATXN expression; conditions: HEK-293 ATXN2-luc cells viability, CellTiter-Fluor, 24 h; activity change, negative = cytotoxicity: at the top concentration; also: nearly all actives have a fitted effect of over 50% in size
How it was run: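 Cells with an ATXN2-luciferase reporter were dosed in a dilution series for 24 h at 37 degrees C. Viability was read first with Gly-Phe-AFC at 25 uM final (fluorescence, ex 405/em 540), then SteadyGlo luminescence. Medium-only wells defined 100% inhibition.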
Potency is read from the fitted curve at half-maximal effect.

Row | Structure (SMILES) | activity change, negative = cytotoxicity | Potency
1 | CCN(CC)CCC(c1ccc2c(c1)OCO2)c1c(OC)cc(OC)c2c(-c3ccccc3)cc(=O)oc12 (stereo unspecified) |  | 20 µM (active)
2 | CCC1=C(CC2NCCc3ccccc32)CC2c3cc(OC)c(OC)cc3CCN2C1 (stereo unspecified) |  | 10 µM (active)
3 | Cc1cccc(OCCSc2nc3ncnc(N)c3[nH]2)c1 | -9.99% [at 57.5 µM] | 
4 | COc1ccc(OC)c(NC(=O)CSc2nnnn2-c2ccc3c(c2)OCO3)c1 | -28.3% [at 57.5 µM] | 
5 | CCn1c(C)nc2cc(C(=O)N/N=C/c3cccc(OC)c3O)ccc21 | -17.1% | 
6 | CCN(Cc1ccccc1)S(=O)(=O)c1ccc(C(=O)Nc2nnc(C3CC3)o2)cc1 | -14.9% | 
7 | CCC(CC)C(=O)c1c[nH]c(C(=O)NCc2ccccn2)c1 | -5.14% [at 57.5 µM] | 
8 | CC(=O)Nc1ccc(CNc2nc3cc(-c4ccccc4C)sc3c(=O)n2C)cc1 | -25% [at 57.5 µM] | 
9 | O=C1C=C(NCCc2cc(Br)c(O)c(Br)c2)C(=O)c2ncccc21 |  | 10 µM (active)
10 | Cc1cc(C)nc(NNS(=O)(=O)c2ccc(F)c(Cl)c2)n1 | -5.02% | 
11 | CCOC(=O)C1CCN(C(=O)c2c(C)oc3c2C(=O)c2ccccc2C3=O)CC1 |  | 25.1 µM (active)
12 | CC1CC(C)CN(CCCNC(=O)c2cc3c(s2)-c2ccccc2OC3)C1 (stereo unspecified) | -15.7% | 
13 | CCOC(=O)/C=C/C(=O)Nc1ccc(Oc2ccccc2)cc1 | -17.2% | 
14 | COc1cc2[nH]c(=O)n(CCCCCC(=O)N3CC=C(c4ccccc4)CC3)c(=O)c2cc1OC |  | 3.16 µM (active)
15 | O=[N+]([O-])c1ccc(/C=N/N=C/c2ccc([N+](=O)[O-])o2)o1 |  | 7.94 µM (active)
16 | CC1(C)Cc2c(ccc3ccccc23)C2=C(C(=O)N3CCCC3)C(=O)C(=O)N21 | -14.3% [at 57.5 µM] | 
17 | CC(=O)c1sc(NC(=O)c2cc(-c3ccccc3)nn2-c2ccccc2)nc1C | -12% | 
18 | S=C(NCc1ccc(Cl)cc1Cl)NC1CCCCC1 | -9.63% | 
19 | Nc1c(C(=O)NCCN2CCOCC2)c2nc3ccccc3nc2n1CCc1ccccc1F | 9.01% [at 57.5 µM] | 
20 | COC(=O)c1ccc(/C=C2/SC(=S)N(CCCC(=O)Nc3ccccn3)C2=O)cc1 |  | 28.2 µM (active)
21 | O=C(/C=C/Nc1ccc(S(=O)(=O)Nc2ncccn2)cc1)c1ccc(Cl)c(Cl)c1 | -21.3% [at 57.5 µM] | 

Row | Structure (SMILES) | activity change, negative = cytotoxicity | Potency
22 | c1cc2c(cc1-c1cnc3n1CCC3)OCCO2 | -28.7% [at 57.5 µM] | 
23 | COc1ccc(CNC(=O)CSc2nc(-c3ccccc3)cc(-c3cccs3)c2C#N)cc1 | -15.1% | 
24 | NC(Cc1ccc(F)cc1)c1csc(Nc2cc(NCc3ccco3)ncn2)n1 (stereo unspecified) | -10.8% | 
25 | COc1ccccc1Cc1c(-c2ccco2)nc2c(C)cc(Br)cn12 |  | 10 µM (active)
26 | COc1ccc(C2CC(c3ccccc3Cl)=NN2c2ccc(S(N)(=O)=O)cc2)cc1 (stereo unspecified) | 1.38% [at 57.5 µM] | 
27 | Cc1ccccc1SCC(=O)N1CCN(c2ccc(C(F)(F)F)cn2)CC1 | -18.1% | 
28 | CN(Cc1cnc2nc(N)nc(N)c2n1)c1ccc(C(=O)NC(CCC(=O)O)C(=O)O)c2ccccc12 (stereo unspecified) | -30.4% [at 57.5 µM] | 
29 | Cn1nc(C(=O)N2CCN(c3ccc(Cl)cc3)CC2)c2c1-c1ccccc1S(=O)(=O)C2 | -12.1% | 
30 | CCOC(=O)c1c(-n2cccc2)sc2c1CCCC2=O | -20% [at 57.5 µM] | 
31 | CCCCn1c(/C=N/Nc2nc3ccccc3[nH]2)nc2ccccc21 | -8.13% | 
32 | CC(=O)c1cccc(-c2csc3ncnc(Sc4nnnn4C)c23)c1 |  | 11.2 µM (active)
33 | Cc1csc2ncnc(NC3CCN(Cc4ccccc4)CC3)c12 | -19.2% [at 57.5 µM] | 
34 | Cc1ccc2c(CC(=O)NNC(=O)c3ccccc3O)coc2c1 | -16% | 
35 | COc1cc(C(=O)OC(C)C(=O)N2CCc3ccccc3C2)ccc1OCC(=O)N1CCOCC1 (stereo unspecified) | -8.5% | 
36 | OCC1(CCOc2ccccc2)CCN(CC2=Cc3cc(Cl)ccc3OC2)CC1 | -23.6% [at 57.5 µM] | 
37 | CCCC(=O)Nc1ccc2nc(SCC(=O)N3CCCC3)sc2c1 | -17% [at 57.5 µM] | 
38 | Cc1cc(C)cc(NC(=O)/C(C#N)=C/c2cn(CC(=O)NCc3ccco3)c3ccccc23)c1 | -17.7% | 
39 | CCn1c(C)cc(C(=O)COC(=O)c2ccccc2[N+](=O)[O-])c1C | -10.5% [at 57.5 µM] | 
40 | N#C/C(=N\Nc1cccc([N+](=O)[O-])c1)C(=O)c1ccc(Br)cc1 |  | 2.51 µM (active)
41 | CCOc1ccc(CCNC(=O)c2ccc(OCc3c(C)noc3C)cc2)cc1OCC | -11.7% | 
